Consider 24 molecules from PubChem BioAssay (NCATS).

Results filed as inconclusive are left out. Unmarked numbers belong to inactive results. Calls of active or inactive are those of the source. Calls follow the shape of the dose curve; as a rule, active = well fitted curve in the direction sought with a large enough effect; inconclusive = small, poorly fitted or top-dose-only effect, or another doubt; inactive = no such curve, though single readings can be large; an effect the other way counts as inactive or inconclusive.

Experiment [1] in a line: BET inhibitor-based combinations targeting novel dependencies in MECOM-rearranged (r) AML: SET-2 cell line (AID 2202231). Also: nearly all actives have a fitted effect of over 35% in size.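 As to viability: plate controls were DMSO treated cells for no effect and wells without cells for full effect.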 The note with it: SET-2 AML cells viability, CellTiter-Glo luminescence, 48 h; viability: hits give low values, concentration not given here. The gist of the method:
(§1)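 Each compound was tested at eleven concentrations on cells seeded at 500/well. After two days' incubation, ATP-based luminescence reported viability; responses relative to DMSO and blank wells yielded AUC and cell-line-centred Z-AUC.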
(Cellular ATP, detected with luciferase, serves as a proxy for viable cell number.)

Experiment [2] can be described thus: BET inhibitor-based combinations targeting novel dependencies in MECOM-rearranged (r) AML: OCI-AML3 cell line (AID 2202232). Also: nearly all actives have a fitted effect of over 35% in size.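 As to viability (% of control): series mostly up to about 46 µM; plate controls were DMSO vehicle wells for no effect and wells without cells for full effect.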 As to conditions: Potency: OCI-AML3 viability. In short, it runs like this:
as §1

Experiment [3] in a line: BET inhibitor-based combinations targeting novel dependencies in MECOM-rearranged (r) AML: MV-4-11 cell line (AID 2202233). Also: nearly all actives have a fitted effect of over 45% in size.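 As to viability, % of control: plate controls were DMSO for no effect and blank wells for full effect.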 The gist of the method:
(§2)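 First, 500 cells per well were seeded; next, drugs were pinned as 11-point doses; then plates sat 48 hr in the incubator; finally CellTiter-Glo was added and luminescence read, with AUC and Z-AUC computed.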

Experiment [4] is described as follows: BET inhibitor-based combinations targeting novel dependencies in MECOM-rearranged (r) AML: HNT-34 cell line (AID 2202234). Also: nearly all actives have a fitted effect of over 35% in size.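 As to viability (% of control): plate controls were vehicle wells for no effect and cell-free wells for full effect.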 The gist of the method:
as §2

The nature of experiment [5]: BET inhibitor-based combinations targeting novel dependencies in MECOM-rearranged (r) AML: UCSD-AML1 cell line (AID 2202235). Also: nearly all actives have a fitted effect of over 40% in size.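 As to viability (% of control): series mostly up to about 46 µM; plate controls were DMSO vehicle wells for no effect and blank wells for full effect.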 The gist of the method: as §2
A short description of experiment [6]: BET inhibitor-based combinations targeting novel dependencies in MECOM-rearranged (r) AML: AML-191 cell line (AID 2202236; also: nearly all actives have a fitted effect of over 35% in size;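 as to viability (% of control): plate controls were vehicle wells for no effect and wells without cells for full effect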). The gist of the method: as §1
A short description of experiment [7]: BET inhibitor-based combinations targeting novel dependencies in MECOM-rearranged (r) AML: AML-194 cell line (AID 2202237; also: nearly all actives have a fitted effect of over 40% in size;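 as to viability (% of control): plate controls were vehicle wells for no effect and wells without cells for full effect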). The gist of the method: as §1
Potency is read from the fitted curve at half-maximal effect.

As to `CC(c1cc2ccccc2s1)N(O)C(N)=O` (configuration not stated), in experiment [1], the viability (in general, a read-out of living cells in per cent, often relative to untreated cells) was 106%. Moreover, the Potency result in experiment [2], in experiment [3], in experiment [4], in experiment [5] and in experiment [6] was “inactive” throughout.

Regarding `Cc1nc2cccc(N)c2c(=O)n1C1CCC(=O)NC1=O` (configuration not stated), the viability in experiment [1] was 109%. The Potency result in experiment [2], in experiment [3], in experiment [4], in experiment [5], in experiment [6] and in experiment [7] was “inactive” in each case.

In the case of `Cn1c(NCCN(CCO)CCCc2ccc([N+](=O)[O-])cc2)cc(=O)n(C)c1=O`, the viability in experiment [1] was 114%. For the same molecule, the Potency result in experiment [2], in experiment [3], in experiment [4], in experiment [5], in experiment [6] and in experiment [7] was “inactive” throughout.

Take `N=C1CCCN1Cc1[nH]c(=O)[nH]c(=O)c1Cl`: the viability in experiment [1] is 111%. The Potency entry in experiment [2], in experiment [3], in experiment [4], in experiment [5] and in experiment [6] was “inactive” in each case.

On to `CN(C)c1cc(NC(=O)CNC(C)(C)C)c(O)c2c1C[C@H]1C[C@H]3[C@H](N(C)C)C(=O)C(C(N)=O)=C(O)[C@]3(O)C(=O)C1=C2O`, for which the viability in experiment [1] is 74.8%. The Potency entry in experiment [2], in experiment [3], in experiment [4], in experiment [6] and in experiment [7] was “inactive” in each case. Besides, the Potency in experiment [5] is 4680 nM (active).

With `COCCOC(=O)N1CCN(S(=O)(=O)c2cc(F)c(Oc3ccc(Cl)cc3)c(F)c2)C(C(=O)NO)C1` (configuration not stated), the Potency in experiment [1] is 10500 nM (active); in experiment [2] it was 14800 nM (active); in experiment [3] it was 16600 nM (active); in experiment [4] it was 5900 nM (active); in experiment [5] it was 10500 nM (active); in experiment [6], 8330 nM (active). Moreover, the Potency in experiment [7] is 8330 nM (active).

Regarding `COc1cc2c3c(n(CCCN4CCOCC4)c(=O)c2cc1OC)-c1cc2c(cc1C3=O)OCO2`, the Potency is 105 nM (active) in experiment [1]; 33.2 nM (active) in experiment [2]; 83.3 nM (active) in experiment [3]; 93.4 nM (active) in experiment [4]; 93.4 nM (active) in experiment [5]; 105 nM (active) in experiment [6]. For the same molecule, the Potency in experiment [7] is 417 nM (active).

`C[C@H](CCC(=O)O)[C@H]1CC[C@H]2[C@@H]3[C@@H](O)C[C@@H]4C[C@H](O)CC[C@]4(C)[C@H]3CC[C@]12C`: the viability in experiment [1] was 111%. The Potency entry in experiment [2], in experiment [3], in experiment [4], in experiment [5], in experiment [6] and in experiment [7] was “inactive” throughout.

In the case of `C=CC[N+]1([C@H]2C[C@H]3[C@@H]4CC[C@H]5C[C@H](O)[C@@H](N6CCOCC6)C[C@]5(C)[C@H]4CC[C@]3(C)[C@H]2OC(C)=O)CCCC1`, the viability in experiment [1] was 115%. The Potency result in experiment [2], in experiment [3], in experiment [4], in experiment [5], in experiment [6] and in experiment [7] was “inactive” in each case.

Consider `C[C@H](CCC(=O)O)[C@H]1CC[C@H]2[C@@H]3[C@H](O)C[C@@H]4C[C@H](O)CC[C@]4(C)[C@H]3CC[C@]12C`, for which, in experiment [1], the viability is 104%. The Potency entry in experiment [2], in experiment [3], in experiment [4], in experiment [5], in experiment [6] and in experiment [7] was “inactive” in each case.

As for `CC[C@@]1(O)C(=O)OCc2c1cc1n(c2=O)Cc2c-1nc1cc(F)c(C)c3c1c2[C@@H](N)CC3`, the Potency in experiment [1] was 3.7 nM (active); in experiment [2] it was 5.3 nM (active); in experiment [3], 4.2 nM (active); in experiment [4], 3 nM (active); in experiment [5], 4.2 nM (active); in experiment [6], 8.3 nM (active). The Potency in experiment [7] is 3.7 nM (active).

For `CCOc1ccc(-n2c([C@@H](C)N(Cc3cccnc3)C(=O)Cc3ccc(F)c(C(F)(F)F)c3)nc3ncccc3c2=O)cc1`, in experiment [1], the viability is 112%. For the same molecule, the Potency entry in experiment [2], in experiment [4], in experiment [5] and in experiment [6] was “inactive” throughout. For the same molecule, the Potency in experiment [3] was 18600 nM (active).

Take `CC1(C(=O)O)CCC2(C)CCC3(C)C(=CC(=O)C4C5(C)CCC(OC6OC(C(=O)O)C(O)C(O)C6OC6OC(C(=O)O)C(O)C(O)C6O)C(C)(C)C5CCC43C)C2C1` (configuration not stated): the viability in experiment [1] was 124%. Further, the Potency result in experiment [2], in experiment [3], in experiment [4], in experiment [5], in experiment [6] and in experiment [7] was “inactive” in each case.

`O=C(O)CCNc1cc(N2CCc3ccccc3CC2)nc(-c2cccnc2)n1`: the viability in experiment [1] was 116%. In experiment [2], the Potency was 9340 nM (active). Also, the Potency entry in experiment [3], in experiment [4], in experiment [5], in experiment [6] and in experiment [7] was “inactive” each time.

Regarding `COc1cc2c(cc1O)CCN[C@]21CS[C@@H]2c3c(OC(C)=O)c(C)c4c(c3[C@H](COC1=O)N1[C@@H]2[C@H]2c3c(cc(C)c(OC)c3O)C[C@@H]([C@@H]1O)N2C)OCO4`, the Potency is 9.6 nM (active) in experiment [1]; 9.6 nM (active) in experiment [2]; 4.3 nM (active) in experiment [3]; 8.5 nM (active) in experiment [4]; 9.6 nM (active) in experiment [5]; 9.6 nM (active) in experiment [6].

On to `CC(C)(C)C(=O)N1N=CC[C@H]1c1ccccc1`, for which the viability in experiment [1] was 112%. The Potency result in experiment [2], in experiment [3], in experiment [4], in experiment [5] and in experiment [6] was “inactive” each time.

Take `COc1ccc([C@@H]2CC(=O)c3c(O)cc(O[C@@H]4O[C@H](CO[C@@H]5O[C@@H](C)[C@H](O)[C@@H](O)[C@H]5O)[C@@H](O)[C@H](O)[C@H]4O)cc3O2)cc1O`: in experiment [1], the viability is 119%. In addition, the Potency result in experiment [2], in experiment [3], in experiment [4], in experiment [5], in experiment [6] and in experiment [7] was “inactive” throughout.

Take `Cc1[nH]cnc1CN1CCN(C(=O)N[C@@H](CC(C)C)C(=O)O)[C@@H](Cc2ccccc2)C1=O`: the viability in experiment [1] was 123%. Moreover, the Potency in experiment [2] was 6610 nM (active). Besides, the Potency entry in experiment [3], in experiment [4], in experiment [5], in experiment [6] and in experiment [7] was “inactive” throughout.

In the case of `CCC(=O)OCC(=O)C1(OC(=O)CC)C(C)CC2C3CCC4=CC(=O)C=CC4(C)C3(F)C(O)CC21C` (configuration not stated), in experiment [1], the viability is 109%. The Potency entry in experiment [2], in experiment [3], in experiment [4], in experiment [5], in experiment [6] and in experiment [7] was “inactive” in each case.

Turning to `Cn1cc(C[C@@H](N)C(=O)O)c2ccccc21`, in experiment [1], the viability was 113%. Further, the viability (% of control) in experiment [2] was 111% [at 8.46 µM]; in experiment [4], 100% [at 8.46 µM]; in experiment [5] it was 112% [at 8.46 µM]; in experiment [6], 110% [at 8.46 µM]; in experiment [7] it was 109% [at 8.46 µM]. Moreover, the viability, % of control in experiment [3] is 103% [at 8.46 µM].

Take `CN(C)C(N)=NC(=N)N`: the viability in experiment [1] is 120%. The Potency result in experiment [2], in experiment [3], in experiment [4], in experiment [5], in experiment [6] and in experiment [7] was “inactive” each time.

As for `Cc1cc(-n2c(=O)ccc3cnc4[nH]ccc4c32)ccc1F`, the viability in experiment [1] is 115%. In addition, the Potency entry in experiment [2] and in experiment [4] was “inactive” in each case. The Potency in experiment [3] was 16600 nM (active); in experiment [5] it was 18600 nM (active); in experiment [6], 20900 nM (active).

`CN(C)C(=O)COC(=O)Cc1ccc(OC(=O)c2ccc(N=C(N)N)cc2)cc1`: the viability in experiment [1] is 115%. For the same molecule, the Potency entry in experiment [2], in experiment [3], in experiment [4], in experiment [5], in experiment [6] and in experiment [7] was “inactive” throughout.

Regarding `CCN[C@H]1C[C@H](C)S(=O)(=O)c2sc(S(N)(=O)=O)cc21`, the viability in experiment [1] was 114%. In addition, the Potency entry in experiment [2], in experiment [3], in experiment [4], in experiment [5], in experiment [6] and in experiment [7] was “inactive” throughout.
